Only some compounds are listed: those with a hit (about 7.4% of all), similar ones and a draw of the others.
FLuc modulator – inhibits or activates purified firefly luciferase, miR-21 counter-screen | P08659 | purified FLuc, Km substrates, luminescence inhibition | Potency, µM (titrated, usually from 57.5 µM), for the others: top-dose activity change, negative = inhibition, actives largely listed as inhibitors | actives 6.9% (n = 360,000);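 note: plate controls were vehicle for no effect and reference inhibitor for full effect; nearly all actives have a fitted effect of over 55% in size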
Target sequence (P08659 whole entry, looked up): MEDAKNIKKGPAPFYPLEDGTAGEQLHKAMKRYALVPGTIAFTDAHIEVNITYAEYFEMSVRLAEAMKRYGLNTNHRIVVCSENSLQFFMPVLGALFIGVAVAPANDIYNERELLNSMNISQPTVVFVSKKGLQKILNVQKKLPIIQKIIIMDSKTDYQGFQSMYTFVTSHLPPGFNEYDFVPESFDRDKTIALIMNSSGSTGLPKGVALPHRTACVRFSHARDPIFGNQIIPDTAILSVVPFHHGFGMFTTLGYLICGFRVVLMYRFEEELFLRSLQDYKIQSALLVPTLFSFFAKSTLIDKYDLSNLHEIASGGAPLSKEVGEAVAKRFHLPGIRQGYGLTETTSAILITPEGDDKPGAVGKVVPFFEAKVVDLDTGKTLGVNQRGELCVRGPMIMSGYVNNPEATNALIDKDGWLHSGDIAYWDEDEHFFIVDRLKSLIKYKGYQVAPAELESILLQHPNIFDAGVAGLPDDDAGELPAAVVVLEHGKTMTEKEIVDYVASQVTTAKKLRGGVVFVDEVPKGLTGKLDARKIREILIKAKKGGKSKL
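Purified P. pyralis luciferase, 10 nM final, with Km-level 10 uM D-luciferin and 10 uM ATP in 50 mM Tris acetate pH 7.5, 10 mM Mg acetate, 0.01% Tween-20, 0.05% BSA; 6-point qHTS titration about 60 µM downward; luminescence read.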
SMN2 splice enh – enhancers of SMN2 splice variant expression; HEK293 SMN2-luciferase splicing reporter, luminescence, 30-36 h; Potency, µM (doses to about 46.1 µM), for the others: at the top dose activity change, positive = activation, usual class: activators; actives 2.8% (n = 210,000); note: % of control where 0% means no effect; nearly all actives have a fitted effect of over 55% in size
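qHTS luciferase splicing reporter: luminescence rises when SMN2 exon 7 is included in transfected HEK293 cells. Compound exposure lasted 30-36 h at 37C, with 4.5 mM final sodium butyrate as control, followed by a ONE-Glo read.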
KinaseGlo FLuc – counter-screen: inhibitors of Kinase-Glo firefly luciferase; Q27757; Kinase-Glo luciferase, ATP luminescence, 8 min; Potency, µM (titrated, usually from 38.3 µM), for inactives: at the highest dose activity change, negative = inhibition, hits mostly inhibitors; actives 0.28% (n = 200,000); AID 1379; note: % is set by controls: 0 for no effect and ±100 for the full control effect; nearly all actives have a fitted effect of over 60% in size
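Inhibition of Kinase-Glo luciferase light generation was assessed at 10 uM ATP in pH 7.2 imidazole buffer, with luminescence measured after eight minutes at ambient temperature.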
Rab9 prom act – activators of Rab9 promoter | Potency, µM (titrated, usually from 9.22 µM), for inactives: top-dose activation, negative = inhibition, most hits filed as activators | actives 2.8% (n = 320,000) | Huh7 Rab9 promoter-luciferase reporter, luminescence, 24 h | AID 485297; note: % of control where 0% means no effect; nearly all actives have a fitted effect of over 60% in size
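Luciferase signal after 10 min detection reagent at ambient indicates Rab9 promoter upregulation; stably transfected Huh7 cells were treated 24 h with compound in DMSO at 37 °C, 5% CO2.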
ELG1 genotoxic – inducers of genotoxicity in HEK293T ELG1-luciferase cells | HEK293T ELG1-luciferase reporter, luminescence, 16 h | Potency, µM (doses to about 46 µM), for the others: at the top dose activity change, positive = activation, hits mostly activators | actives 1.3% (n = 330,000) | AID 504466; note: % of control where 0% means no effect; nearly all actives have a fitted effect of over 60% in size
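Quantitative HTS format in 1536-well plates. HEK293T ELG1-luciferase reporter cells receive test compound and are incubated 16 hr at 37 °C, 5% CO2; ONE-Glo added, 30 min room temperature, then luminescence read.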
NPC1 promoter act – NPC1 promoter activation | Huh7 NPC1 promoter luciferase reporter, 24 h | Potency, µM (series often up to 9.22 µM), for the others: at the top dose activation, actives largely listed as activators | actives 2.4% (n = 320,000) | AID 485313; note: % of control where 0% means no effect; nearly all actives have a fitted effect of over 60% in size
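Compounds in DMSO were transferred onto Huh7 NPC1-luciferase reporter cells pre-incubated 2 h; after 24 h at 37 °C, Amplite reagent was dispensed and luminescence recorded 10 min later.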
Starred values were filed as active, the others as inactive; ? = inconclusive; / = no result shown; [ ] = remark or other dose. Calls come from the whole dose curve; as a rule, active = well fitted curve in the direction sought with a large enough effect; inconclusive = small, poorly fitted or top-dose-only effect, or another doubt; inactive = no such curve, though single readings can be large; an effect the other way counts as inactive or inconclusive. Potency is the fitted concentration of half-maximal effect.

SMILES | FLuc modulator | SMN2 splice enh | KinaseGlo FLuc | Rab9 prom act | ELG1 genotoxic | NPC1 promoter act
Cc1ccc(C(=O)Nc2nc(-c3ccccn3)cs2)o1 | 19µM* | / | / | -1% | 4% | -1%
Cc1cn2c(=O)cc(COC(=O)COc3ccccc3C)nc2s1 | 5% | / | / | / | / | /
COc1ccc(NC(=O)CN2CCC(C)CC2)c([N+](=O)[O-])c1 | ? | -1% | -2% | 5% | 16µM* | 13%
O=C(C1CCC(Cn2c(=O)c3sccc3n(Cc3ccccc3)c2=O)CC1)N1CCCCC1 (stereo not given) | -9% | / | / | / | / | /
Cc1ccc(N2CCN(Cc3nnc(-c4ccc5c(c4)OCO5)o3)CC2)c(C)c1 | -3% | 0% | / | / | / | /
Cc1cc(C(=O)CN2C(=O)C(=O)N(C3CCCC3)C2=O)c(C)n1-c1ccc(F)cc1 | -17% | -1% | -3% | 12% | -9% | 0%
CCCCNC(=O)CCCn1c(=O)c2ccccc2n(Cc2ccccc2C)c1=O | -2% | -6% | / | / | / | /
O=C(N/N=C/c1c(O)ccc2ccccc12)c1cccc(C(F)(F)F)c1 | 1% | -106% | 4% | -29% | -8% | -16%
COc1ccc(/C=C2\SC(=O)N(CCC(=O)N(C)C3CCS(=O)(=O)C3)C2=O)cc1 (stereo not given) | 11µM* | / | / | 26% | 17% | 28%
Cc1cc(Br)cc(C)c1NC(=O)c1cnc2ccccn2c1=O | -2% | -8% | / | / | / | /
COc1cc(OC)c(NC(=O)CN2CCCN(Cc3ccccc3C)S2(=O)=O)cc1Cl | -1% | / | / | / | / | /
CCC(=O)N1CCn2c1nc1ccccc12 | 1% | 23% | -3% | 3% | 6% | -2%
Nc1ccc(C(=O)Oc2ccc([N+](=O)[O-])cc2)c(O)c1 | 15µM* | / | / | 2% | -1% | -2%
O=C1OC(c2ccc3c(c2)OCO3)=N/C1=C\c1ccc(C(=O)O)cc1 | 0.13µM* | / | / | -3% | 0% | 0%
Cn1c(=O)c(=O)n(C)c2cc(NC(=O)c3cccc(F)c3)c(Cl)cc21 | 0% | -2% | / | / | / | /
O=C(CSc1ncc2c(n1)-c1ccccc1N(Cc1ccc(Cl)cc1)S2(=O)=O)c1ccc(Cl)cc1 | -4% | / | / | / | / | /
COc1ccc(-c2cc(C(=O)N/N=C(\C)c3cccnc3)c3ccccc3n2)cc1 | 0.67µM* | / | / | ? | ? | ?
CCn1cc(C(=O)N2CCN(c3ccccc3F)CC2)c(=O)c2cc(S(=O)(=O)N(C)C3CCCCC3)ccc21 | ? | 4% | / | / | / | /
COC(=O)c1ccc2c(c1)C(C)(C)C(/C=C/c1ccc(OC)c(OC)c1OC)=[N+]2C | ? | -77% | -5% | -52% | -2% | -46%
COc1cccc(C(=O)Nc2nc(-c3ccc4c(c3)OCO4)cs2)c1 | 17µM* | -18% | 3% | -4% | 15% | 4%
CCOc1ccc(-c2nc(-c3ccccc3)no2)cc1OCC | 13µM* | -3% | -2% | ? | ? | ?
CCCc1sc(N/N=C/c2ccccn2)nc1-c1ccc(F)cc1 | -16% | -74% | -3% | -32% | ? | -36%
CCCCC(=O)Nc1ccc(C(=O)NNC(=O)c2ccc(C)c(Br)c2)cc1 | 2% | / | / | -2% | ? | 0%
CCc1ccc(NC(=S)NCc2ccccc2)cc1 | ? | 11µM* | -1% | ? | 11% | 27%
CCOc1cccc2c1OC(c1cc(OC)c(OC)c(OC)c1)N1N=C(c3ccc(C)o3)CC21 (stereo not given) | 3µM* | ? | 1% | 25% | ? | 21%
SMILES | FLuc modulator | SMN2 splice enh | KinaseGlo FLuc | Rab9 prom act | ELG1 genotoxic | NPC1 promoter act
CCOC(=O)c1cn2nc(N3CCCC3)ccc2n1 | 2.1µM* | / | / | 0.32µM* | ? | 0.5µM*
O=C(O)c1cc(NC(=O)c2cccc(N3C(=O)c4ccccc4C3=O)c2)cc(C(=O)O)c1 | -13% | / | / | 6% | 3% | -4%
Cc1ccc2nc(NC(=O)c3cccs3)sc2c1 | 0.48µM* | 2.5µM* | -21% | ? | 0.26µM* | 0.5µM*
CC1(C)CC(=O)c2cc(C(=O)Nc3ccc(Cl)cc3)c(=O)[nH]c2C1 | 2% | 8% | / | / | / | /
COc1cccc(-c2cc(C(=O)Nc3ccccc3SC)no2)c1 | 7.6µM* | 16% | 8% | ? | ? | ?
O=C(Cc1ccccc1)Nc1ccc(CN2CCOCC2)cc1 | ? | 22µM* | -1% | ? | 12µM* | ?
COc1ccc(-c2cc(-c3ccccc3)nc(N3CCCC3)n2)cc1OC | ? | ? | -2% | 0% | -2% | 0%
N#C/C(=C\c1ccco1)c1nc2ccccc2s1 | 1.7µM* | 11µM* | ? | ? | 7.3µM* | 29%
CN(CC(=O)Nc1ccccc1Br)C(=O)CNC(=O)c1ccc(Oc2ccccc2)cc1 | 15µM* | / | / | 2% | 0% | 18%
Cc1nc2sc(C(=O)Nc3ccc(F)cc3)c(N)c2c(-c2ccc(Br)cc2)c1C(=O)Nc1ccc(Cl)cc1 | -2% | 1% | / | / | / | /
c1ccsc1 | / | -10% | / | / | / | /
COc1cccc(CNC(=O)c2cccc(NC(=O)c3nsc4ccccc34)c2)c1 | 6.7µM* | / | / | / | / | /
COc1ccc(Br)cc1C(=O)Nc1ccc(Cc2ccncc2)cc1 | ? | -29% | 0% | 1% | -2% | 9%
CCOCCCNC(=O)C(NC(=O)C1CCC(C)CC1)C(C)C (stereo not given) | -1% | 9% | / | / | / | /
Cc1ccc(-n2ncc(C(=O)NC3CCCCC3)c2C2CCN(C(=O)OC(C)(C)C)CC2)cc1 | 8% | / | / | / | / | /
CSc1nc2ccc3nc(NC(=O)c4ccccc4)sc3c2s1 | ? | ? | -2% | 3.5µM* | ? | 3.2µM*
COc1cc(C=O)ccc1OCC(=O)Nc1cccc(S(=O)(=O)N(C)c2ccccc2)c1 | -18% | / | / | 0% | 1% | -2%
OC[C@H]1O[C@H](n2cnc3c(NC4CCCC4)nc(Cl)nc32)[C@@H](O)[C@@H]1O | / | / | -2% | / | / | /

Assay outcomes deposited in PubChem BioAssay by National Center for Advancing Translational Sciences (NCATS).
